Laboratory results reported in PubChem BioAssay (EPA / NIEHS).
Results filed as inconclusive are left out. Activity calls are given as the source filed them. Rule for the calls: active = hit-call score of the fitted dose curve at least 0.9, where 1 is the maximum; inconclusive = response in the unintended direction; inactive = score below 0.9.

target: human Vitamin D Receptor (VDR), VDR (gene 7421) (UniProt P11473); test: ATG_VDR_TRANS: Attagene TRANS-FACTORIAL HepG2 Assay for human Vitamin D Receptor (VDR) (AID 2283022)
Sequence (P11473 whole entry, looked up, the tested form may be a part): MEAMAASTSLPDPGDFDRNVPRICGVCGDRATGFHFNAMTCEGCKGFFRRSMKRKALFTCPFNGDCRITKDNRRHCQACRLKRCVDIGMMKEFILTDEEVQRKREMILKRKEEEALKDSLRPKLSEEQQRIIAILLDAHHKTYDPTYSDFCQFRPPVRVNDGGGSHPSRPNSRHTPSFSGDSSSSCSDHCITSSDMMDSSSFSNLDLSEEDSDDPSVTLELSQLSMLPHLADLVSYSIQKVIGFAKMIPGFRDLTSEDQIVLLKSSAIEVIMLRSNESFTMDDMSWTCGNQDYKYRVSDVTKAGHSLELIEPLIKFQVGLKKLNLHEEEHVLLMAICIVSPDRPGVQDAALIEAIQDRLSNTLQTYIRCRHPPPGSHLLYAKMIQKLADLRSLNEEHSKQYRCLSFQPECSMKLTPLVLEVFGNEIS
Summary of the method: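 Transactivation by an exogenous VDR-Gal4 chimera in transiently transfected HepG2 cells was measured as reporter transcript level 24 hours after chemical treatment. RT-PCR products were analysed by capillary electrophoresis and fitted in the positive direction relative to DMSO.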

outcome, inactive:
O=Cc1ccc(Cl)c([N+](=O)[O-])c1
NC(N)=NC(=O)c1nc(Cl)c(N)nc1N
C=CC[N+](C)(C)CC=C
CC(=O)C=CC1=C(C)CCCC1(C)C
CC(C)(C#N)c1cc(Cn2cncn2)cc(C(C)(C)C#N)c1
O=C(Oc1ccccc1)c1ccc(O)cc1
O=S(=O)(O)c1ccc(O)c2ncccc12
CCCc1c(OCCCOc2ccc(OCC(=O)O)cc2)ccc(C(C)=O)c1O
C[C@]12CC[C@H]3[C@@H](CCC4=CC(=O)CC[C@@]43C)[C@@H]1CC[C@@H]2C(=O)CO
COC(C(=O)O)c1ccccc1 (stereo not drawn)
O=C(COc1ccc(Cl)cc1)N1CCN(Cc2ccc3c(c2)OCO3)CC1
CC(C)OP(=O)(CP(=O)(OC(C)C)OC(C)C)OC(C)C
O=c1oc(=O)c2cc3c(=O)oc(=O)c3cc12
CC1=CC(=O)NS(=O)(=O)O1
CCOC(=O)c1ccccc1OC
C=O
Cc1c(Cl)c(=O)oc2cc(O)ccc12
COc1cc2ncnc(Nc3cccc(Cl)c3)c2cc1OC
C=C(C)C(=O)NCCCN(C)C
COC(=O)C1=C(C)NC(C)=C(C(=O)OCCN(C)Cc2ccccc2)C1c1cccc([N+](=O)[O-])c1 (stereo not drawn)
O=c1cc(-c2ccccc2)oc2cc(O)cc(O)c12
CC(O)C(C)O (stereo not drawn)
COc1nc(C)nc(N)n1
C=CC(=O)OCC(O)COc1ccccc1 (stereo not drawn)
C/C=C(\C)C(=O)OCc1ccccc1
Cc1ccc2sc3cccc(C)c3c2c1
C=COCCOCCOCCOC=C
COC(C)CCO (stereo not drawn)
CC(=O)OCc1ccc2c(c1)OCO2
CC(C)c1cccc(O)c1
CCCCCCCCCOC(C)=O
O=Cc1ccc(F)cc1
CC(CCO)CCCC(C)(C)O (stereo not drawn)
C=C(C)[C@@H]1CCC2=CC(=O)C[C@@H](C)[C@]2(C)C1
COc1ccc(Cl)cc1C
Nc1ccc(S(=O)(=O)O)c(N)c1
CC(=O)OCC=Cc1ccccc1
O=C(O)c1snc(Cl)c1Cl
